# The list is not random: actives were taken first. Their share in the collection is about 18%.
# TDP1 cell noCPT: qHTS for Inhibitors of human tyrosyl-DNA phosphodiesterase 1 (TDP1): qHTS in cells in absence of CPT; DT40 Tdp1-/- hTDP1 cells, no CPT, ATP luminescence, 48 h; Potency, µM (highest dose often 46.2 µM), for inactives: at the highest dose activity change, negative = growth inhibition, usual class: inhibitors; 420,000 tested, 15% active; note: potency is the fitted concentration of half-maximal effect; nearly all actives have a fitted effect of over 55% in size
#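 Seeded 400 DT40-hTDP1 cells/well (vehicle DMSO, no 20 nM CPT); pinned compounds; ≥48 hr at 37 °C; CellTiter-Glo luminescence as viability measure.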
# CtBP-E1A inh: blocks the CtBP interaction with E1A | activity change, % (test concentration not listed) | 340,000 tested, 0.49% active | AlphaScreen GST-E1A/His-CtBP binding, 1536-well; hits give low values; in the data active = activity change below about -65%; inconclusive = mostly about -30% to -63%
#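 In 5 uL wells, 23 nL compound meets equimolar GST-E1A and His-CtBP (5X stock 125 nM each) for 2 h, 37 °C. Beads (5X, 50 ug/mL) then 1 h, 37 °C, dark.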
# IL1B secr inh: inhibitors of inflammasome signaling (IL-1 beta secretion). AID 743279. activity change, % at 57.5 µM. 360,000 tested, 4.7% active. THP-1 LPS/ATP IL-1B secretion, AlphaLISA, 16 h; hits give low values; in the data active = activity change below about -50%; inconclusive = mostly about -30% to -49%
#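 THP-1 cells pretreated 1 hr with compounds (up to 57.5 uM final), then stimulated with LPS (250 ng/mL final) plus ATP (1.25 mM final); secreted IL-1B measured by AlphaLISA after 16 hr, decreased signal indicating inhibition.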
# DT40 TDP1 CPT: DT40-hTDP1 cell growth loss with CPT. chicken DT40 Tdp1-/-;hTDP1 cells + 20 nM CPT, ATP luminescence, 48 h. Potency, µM (top dose mostly 46.2 µM), inactives show at the highest dose activity change, negative = growth inhibition, most hits filed as inhibitors. 420,000 tested, 12% active. AID 686979; note: potency is the fitted concentration of half-maximal effect; nearly all actives have a fitted effect of over 55% in size
#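 Chicken DT40 Tdp1-/- cells complemented with human TDP1, 400 cells/well, exposed to compounds plus 20 nM camptothecin for at least 48 h at 37 C; viability read as ATP content by CellTiter-Glo luminescence.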
# Six1-Eya2 inh: blocks human Six1 binding to Eya2. Q15475+O00167. AlphaScreen GST-Six1/His-Eya2 binding, biochemical; hits give low values. activity change, % (no concentration beside the values). 360,000 tested, 0.56% active. AID 651725; in the data active = activity change below about -65%; inconclusive = mostly about -30% to -63%
#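 AlphaScreen luminescence read after one hour at 37 °C in darkness. Pin-transferred compounds met GST-Six1 and His-Eya2 protein (5X stock 250 nM/500 nM) plus glutathione donor and Ni-chelate acceptor beads (5X, 50 ug/mL).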
# TDP1 block: inhibitors of human tyrosyl-DNA phosphodiesterase TDP1; recombinant TDP1, AlphaScreen DNA substrate cleavage; Potency, µM (top dose mostly 130 µM), for inactives: at the highest dose activity change, negative = inhibition, hits mostly inhibitors; 350,000 tested, 0.28% active; AID 485290; note: potency is the fitted concentration of half-maximal effect; nearly all actives have a fitted effect of over 40% in size
# Target sequence (Q9NUW8 whole entry, looked up): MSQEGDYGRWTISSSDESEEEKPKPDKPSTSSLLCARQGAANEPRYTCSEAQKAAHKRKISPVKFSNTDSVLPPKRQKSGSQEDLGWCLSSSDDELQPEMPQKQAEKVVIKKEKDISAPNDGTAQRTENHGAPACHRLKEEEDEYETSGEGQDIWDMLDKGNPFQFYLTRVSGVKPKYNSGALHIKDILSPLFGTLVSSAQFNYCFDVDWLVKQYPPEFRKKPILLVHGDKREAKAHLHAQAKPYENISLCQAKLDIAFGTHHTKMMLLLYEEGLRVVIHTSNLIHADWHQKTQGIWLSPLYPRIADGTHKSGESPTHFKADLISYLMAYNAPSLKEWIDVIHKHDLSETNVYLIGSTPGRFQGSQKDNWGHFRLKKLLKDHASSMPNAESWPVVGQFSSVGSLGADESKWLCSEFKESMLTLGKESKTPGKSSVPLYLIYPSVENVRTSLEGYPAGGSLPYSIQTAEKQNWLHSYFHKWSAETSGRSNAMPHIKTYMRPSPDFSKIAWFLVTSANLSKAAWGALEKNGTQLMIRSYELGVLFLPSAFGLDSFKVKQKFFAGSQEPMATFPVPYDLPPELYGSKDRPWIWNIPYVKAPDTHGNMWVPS
#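 Here, a 5' biotin and 3' phosphotyrosine-FITC DNA oligonucleotide reports Tdp1 activity: intact substrate bridges AlphaScreen beads, while cleavage leaves a 3' phosphate and drops signal. All incubations at room temperature.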
# Numbers without * were called inactive; ? = inconclusive; . = not tested or not shown; [ ] = dose if it differs, or a comment. Unless noted, calls come from the whole dose curve; as a rule, active = well fitted curve in the direction sought with a large enough effect; inconclusive = small, poorly fitted or top-dose-only effect, or another doubt; inactive = no such curve, though single readings can be large; an effect the other way counts as inactive or inconclusive. % is set by controls: 0 for no effect and ±100 for the full control effect.
SMILES,TDP1 cell noCPT,CtBP-E1A inh,IL1B secr inh,DT40 TDP1 CPT,Six1-Eya2 inh,TDP1 block
COc1c(C)cc(Br)cc1C(=O)Nc1ccc(C)cc1[N+](=O)[O-],13µM*,-25,-6,?,-5,1%
COCCN(Cc1cn(C)nc1-c1ccc(Oc2ccccc2)cc1)C(C)C,-27%,0,13,-30%,8,2%
O=C(/C=C/c1c(F)cccc1Cl)c1ccc(F)cc1,26µM*,8,-2,21µM*,0,-6%
CCOC(=O)c1c(CSc2ccccc2)n(C)c2ccc(O)c(CN3CCN(C)CC3)c12,?,?,0,?,-16,5%
Cc1nn(-c2ccccc2)c(Cl)c1C(=O)NNC(=O)c1ccccc1O,13µM*,-29,111,?,-9,1%
CC(=O)c1sc(NC(=O)c2ccc(C)c(C)c2)nc1C,-9%,.,?,10%,3,6%
CN(C)CCCNC(=O)C[C@H]1C[C@H](C(=O)N2CCOCC2)[C@@]2(CCC3CCCC3)c3[nH]c4cc(-c5ccco5)ccc4c3CCN2C1=O,?,10,0,23µM*,-2,3%[56.1 µM]
O=C(NCc1ccc2c(c1)OCO2)c1c(O)c2cccc3c2n(c1=O)CCC3,-17%,-1,10,-4%,12,3%
O=C(/C=C/c1ccc(Cl)cc1Cl)NC(=S)Nc1ccccn1,?,-14,-22,-26%,-2,7%
O=C(Nc1ccccc1Cl)c1c(F)c(F)c(F)c(F)c1F,-18%,3,?,-11%,4,.
Cc1nc2ccc(NS(=O)(=O)c3c(F)cccc3F)cc2s1,16µM*,1,6,16µM*,-3,1%
CCCOCc1cc(CN2CCN(c3cccc(Cl)c3)CC2)c(O)c2ncccc12,5.2µM*,.,.,5.8µM*,.,13%
COc1ccc(C(=O)NCCC2=CCCCC2)cc1OC,-4%,10,-15,4%,11,3%
CCOC(=O)[C@]12Cc3c(cc(OC)c(OC)c3OC)[C@H]1N(CCC(=O)OC)C(=O)c1cc(OC)ccc12,16µM*,-3,-116*,?,1,.
CCOc1ccc(CN2CCc3nc(N4CCN(c5ncccn5)CC4)ncc3C2)cc1OC,?,.,.,21µM*,.,-6%
Cc1ccc(C)c(Cc2c(C)nc3c(C(=O)NCc4ccc5c(c4)OCO5)cnn3c2C)c1,.,.,.,.,.,2%
COc1ccccc1NC(=O)COc1ccc(/C=N/NS(=O)(=O)c2ccc(C)cc2)cc1,?,-3,17,-14%,1,6%
C/C(=N\NC(=O)CSc1nnc(C)s1)c1ccc(O)cc1,4%,0,10,1%,3,3%
O=c1cc(-c2ccccc2)[nH]c2cc(Cl)ccc12,0.73µM*,.,43,0.46µM*,-27,2%[234 µM]
Cc1ccccc1NC(C)C(=O)N/N=C/c1ccccc1OCc1cccc(Br)c1 (stereo not given),?,-11,?,?,-21,4%
Cc1ccc(CN(C(=O)c2ccc(F)cc2)c2ccccn2)o1,?,.,.,-3%,.,4%
N#C/C(=C(/O)COC(=O)CCC1CCCCC1)c1nc2ccccc2[nH]1,4.1µM*,-1,-85*,5.2µM*,-3,9%
Cc1occc1C(=O)N1CCN(c2ccc([N+](=O)[O-])cc2)CC1,?,-5,-4,?,-2,5%
Cc1ccc(-c2nc(CCNC(=O)c3ccc(C)c(C)c3)cs2)cc1,16µM*,.,.,?,.,-2%
CN(c1ccccc1)S(=O)(=O)c1ccc(Cl)c(C(=O)Nc2ccncc2)c1,16µM*,.,50,18µM*,1,-1%[56.1 µM]
COc1ccc(CN2CCN(C3CCOCC3)CC2CCO)c(C)c1C (stereo not given),-3%,12,7,-7%,-2,-6%
